Only some compounds are listed: those with a hit (about 11% of all), similar ones and a draw of the others.
Tau fibril FP – qHTS for Inhibitors of Tau Fibril Formation, Fluorescence Polarization; Potency, µM (titrated, usually from 57.7 µM), inactives show at the highest dose activity, negative = inhibition, usual class: inhibitors; AID 1468, 2008; K18 P301L tau heparin fibrillization, Alexa594 FP, 6 h; hit rate 0.39% among 280,000; Microtubule-associated protein tau (Homo sapiens), P10636; further: potency means the concentration at half of the fitted maximal effect; nearly all actives have a fitted effect of over 55% in size
Target sequence (P10636 561-689 P618L limits assumed): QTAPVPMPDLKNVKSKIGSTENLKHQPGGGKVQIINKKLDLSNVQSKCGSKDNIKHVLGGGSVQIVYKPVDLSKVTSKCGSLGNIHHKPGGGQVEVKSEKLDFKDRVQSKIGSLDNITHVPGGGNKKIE
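Compound effects on tau fibrillization are measured by Alexa 594 fluorescence polarization (ex 555, em 632 nm). K18 P301L tau is used at 15 uM with 0.24 uM labeled tracer, and 20 uM heparin induces aggregation over 6 hr at 37 C.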
FBPA coupling cs – qHTS Assay for Inhibitors of Fructose-1,6-bisphosphate Aldolase from Giardia Lamblia: Coupling assay counterscreen. coupling enzyme system counterscreen, AmpLite Red fluorescence. activity change, negative = inhibition, % at 58.2 µM, hits read low. hit rate 0.67% among 290,000. AID 2472, 2010; in the data active means activity change below about -30%
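Counterscreen lacking aldolase: glyceraldehyde-3-phosphate coupling-enzyme reagent preincubated 10 min at RT with compound (at 57.5 uM final), then substrate/coupling system with AmpLite Red added; fluorescence read at 525/598 nm after 20 min RT.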
Tau fluor counter – Counterscreen qHTS for Inhibitors of Tau Fibril Formation, Fluorescence Polarization; tau K18 P301L Alexa594 fluorescence, heparin fibrillization; hit rate 0.93% among 280,000; Potency, µM (highest dose often 57.7 µM), for inactives: at the highest dose activity change, negative = decrease; further: potency means the concentration at half of the fitted maximal effect; nearly all actives have a fitted effect of over 55% in size
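Human K18 P301L tau (15 uM unlabeled plus 0.24 uM Alexa 594-labeled, final) in 100 mM sodium acetate pH 7 was mixed with compound and 20 uM heparin and incubated 6 hr at 37 C.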
Sfp PPTase inh – qHTS Assay for Inhibitors of Bacillus subtilis Sfp phosphopantetheinyl transferase (PPTase); Biochemical Sfp PPTase activity, qHTS; Potency, µM, inactives show largest response in the series, negative = inhibition, hits mostly inhibitors; hit rate 3.5% among 310,000;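 further: the enzyme is Sfp with the accession as filed and its product quenches rhodamine fluorescence; potency means the concentration at half of the fitted maximal effect; 0% = enzyme reaction without inhibitor and -100% = no enzyme wells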
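With Hepes-Na pH 7.6 buffer containing 10 mM MgCl2, Sfp (15 nM) modified BHQ-2-YbbR (12.5 uM) using rhodamine-CoA (5 uM). Two reads 30 minutes apart at 525/598 nm yielded each well's rate.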
Tau ThT inhib – qHTS for Inhibitors of Tau Fibril Formation, Thioflavin T Binding | Microtubule-associated protein tau (Homo sapiens), P10636 | recombinant tau K18 P301L (four-repeat tau fragment), heparin-induced fibrillization, ThT fluorescence | Potency, µM (series often up to 57.4 µM), without a hit: at the top dose activity, negative = inhibition, hits mostly inhibitors | hit rate 2.1% among 270,000; further: potency means the concentration at half of the fitted maximal effect; nearly all actives have a fitted effect of over 55% in size
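Heparin-induced (20 uM) aggregation of recombinant human K18 P301L tau, 15 uM unlabeled with 0.24 uM labeled, pH 7 acetate buffer, 6 hr at 37 C with compound. Fibrils quantified by 30 uM ThT fluorescence after 1 hr ambient incubation.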
G9a block – qHTS Assay for Inhibitors of Histone Lysine Methyltransferase G9a; Histone-lysine N-methyltransferase EHMT2 (Homo sapiens), Q96KQ7; AID 504332, 2011; Potency, µM (doses to about 102 µM), for the others: at the highest dose activity, negative = inhibition, usual class: inhibitors; hit rate 8.8% among 350,000; G9a H3K9 monomethylation, AlphaScreen, 2 h; further: potency means the concentration at half of the fitted maximal effect; nearly all actives have a fitted effect of over 75% in size
Target sequence (Q96KQ7 913-1193 limits assumed): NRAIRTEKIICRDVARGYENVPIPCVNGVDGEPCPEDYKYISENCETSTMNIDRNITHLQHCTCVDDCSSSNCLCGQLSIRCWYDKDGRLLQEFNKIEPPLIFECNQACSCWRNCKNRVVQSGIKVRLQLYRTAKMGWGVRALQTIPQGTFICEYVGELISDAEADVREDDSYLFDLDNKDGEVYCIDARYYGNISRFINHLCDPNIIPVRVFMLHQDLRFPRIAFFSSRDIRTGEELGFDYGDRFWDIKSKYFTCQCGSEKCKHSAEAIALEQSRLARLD
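Compounds were preincubated with 20 nM G9a for 15 min, after which biotinylated H3K9 peptide (500 nM) and SAM (20 uM) started a 2 h room-temperature reaction. Monomethylated product was quantified by antibody-based AlphaScreen chemiluminescence.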
Numbers without * were called inactive; u = inconclusive; x = no result given; [ ] = remark or other dose. Unless noted, the call rests on the fitted dose curve; in most records, active means well fitted curve in the direction sought with a large enough effect; inconclusive means small, poorly fitted or top-dose-only effect, or another doubt; inactive means no such curve, though single readings can be large; an effect the other way counts as inactive or inconclusive. Unless noted, on the % scale 0 is the no-effect control and ±100 the full control effect.

SMILES | Tau fibril FP | FBPA coupling cs | Tau fluor counter | Sfp PPTase inh | Tau ThT inhib | G9a block
C=CCn1c(CCSCc2ccccc2)n[nH]c1=S | 5% | -3 | 6% | 0% | 14% | 7.1µM*
CN(C(=O)COC(=O)c1cc(S(=O)(=O)N2CCOCC2)ccc1Cl)C1CCS(=O)(=O)C1 (stereo unspecified) | x | x | x | x | x | -33%
CCCCOc1ccc(C(=O)N/C(=C/C=C/c2ccccc2)C(=O)O)cc1 | 4% | 11 | 7% | -11% | -18% | 50µM*
Cc1ccc(Cl)cc1-n1c(CCC(=O)O)ccc1-c1cccs1 | 1% | x | -22% | x | u | 11µM*
COc1ccc(N=C/C=C2/C=C(c3ccccc3)OC(C)(C)O2)cc1 | 5% | -5 | -11% | u | u | 45µM*
O=C(CCn1nc(-c2ccc(Cl)cc2)ccc1=O)N1CCN(c2ccccc2)CC1 | x | 2 | x | -4% | x | -48%
Cc1cc(C)cc(NC(=O)C2CCC(CNC(=O)[C@@H]3Cc4ccccc4CN3)CC2)c1 (stereo partly specified) | x | -1 | x | 15% | x | -4%
CN(C(=O)CSc1nnc2ccccn12)c1c(N)n(Cc2ccccc2)c(=O)[nH]c1=O | -9% | 3 | -2% | -17% | -4% | 35µM*
Cc1ccc(OCC(=O)Nc2nnc(SCc3cc(=O)c4ccccc4[nH]3)s2)cc1C | -21% | x | -21% | x | 1% | 4%[59 µM]
Cn1cccc1Cc1nnc(SCC(=O)Nc2nccs2)n1CCc1ccccc1 | -1% | 6 | -12% | 79µM* | -19% | 50µM*
CCCN1C(=O)/C(=C/c2nc3ccccc3c(=O)[nH]2)c2ccccc21 | 7% | 2 | -2% | -31% | u | u
CCn1ncc(C2=NOC(C(=O)NCc3ccccc3)C2)c1C (stereo unspecified) | -8% | -1 | -4% | 79µM* | 2% | 45µM*
Cn1c(=O)c2nc(SCC(=O)Nc3cc(Cl)cc(Cl)c3)n(C)c2n(C)c1=O | -13% | x | -6% | x | -4% | 9%[59 µM]
CC(=O)Nc1ccc(Nc2nc(C)c([N+](=O)[O-])c(N(C)c3ccccc3)n2)cc1 | u | 0 | 18µM*[quencher] | 7% | 16µM* | x
COc1ccc(NC(=S)NNC(=S)Nc2cccc(C(F)(F)F)c2)cc1 | 0% | -4 | 14µM*[quencher] | 20µM* | u | 22µM*
Cc1ccc(CCN2C(=O)c3ccc(C(=O)O)cc3C2=O)cc1 | x | 14 | x | 3% | x | 5%[12.7 µM]
CCC(=O)Oc1ccc(-c2nc3ccccc3c(=O)o2)cc1 | -5% | x | -6% | x | u | -9%[59 µM]
COC(CNC(=S)Nc1ccc([N+](=O)[O-])cc1)OC | -7% | -1 | -18% | -12% | -10% | 8%[59 µM]
CCCC(=O)Nc1nnc(S(=O)(=O)N(CC)c2ccccc2)s1 | x | 4 | x | 7% | x | -7%
Cn1nc(C(=O)OCC(=O)Nc2ccc(S(N)(=O)=O)cc2)c2ccccc2c1=O | -4% | 1 | -13% | 3% | -5% | 21%[59 µM]
Cc1cc(OC(C)C(=O)N(Cc2ccco2)C2CCS(=O)(=O)C2)cc(C)c1Cl (stereo unspecified) | x | 1 | x | -2% | x | -11%
O=C(CSc1ncc(S(=O)(=O)c2ccc(Cl)cc2)c(=O)[nH]1)Nc1cccc(C(F)(F)F)c1 | -2% | x | -13% | x | -6% | -5%[59 µM]
Oc1c(C=C2N=c3ccccc3=N2)sc(=S)n1C1CCCCC1 | -1% | 2 | -9% | 9% | -10% | 4%[59 µM]
COc1ccc(Cl)cc1C(=O)Nc1ccc2oc(-c3ccc(C(C)(C)C)cc3)nc2c1 | -11% | x | -17% | x | 4% | 2%[59 µM]
Cc1cc(Br)ccc1NC(=O)c1coc(=O)c2ccccc12 | u | x | -21% | x | -4% | -21%[59 µM]
SMILES | Tau fibril FP | FBPA coupling cs | Tau fluor counter | Sfp PPTase inh | Tau ThT inhib | G9a block
O=C(Cn1nnc(-c2ccc(F)cc2)n1)OCC(=O)c1ccccc1 | -6% | 2 | -9% | 79µM* | u | u
CCCC[C@@H]1C[C@H]1C(NC(=O)c1ccco1)c1ccccc1 (stereo partly specified) | 3% | -1 | -5% | 10% | -8% | x
CC1=NN(C(N)=S)C(=O)C1N=Nc1ccc(F)cc1 (stereo unspecified) | x | -1 | x | -26% | x | u
COc1ccc(N(C(=O)Cn2nnc(-c3ccc(C)o3)n2)C(C(=O)NC2CCCC2)c2ccncc2)cc1 (stereo unspecified) | x | 5 | x | 24% | x | 22%
Fc1cccc(Nc2nc(N3CCOCC3)nc(N3CCOCC3)n2)c1 | x | 0 | x | 5% | x | 12%
O=C(CSc1nnc(NC2CCCCC2)s1)Nc1ccc(N2CCOCC2)cc1 | 6% | -3 | -19% | -12% | u | 18%[59 µM]
COc1ccc2[nH]c3c(=O)n(Cc4ccc(C(=O)N5CCCC5)cc4)c(=S)[nH]c3c2c1 | -4% | 3 | -10% | 8% | -8% | 7.9µM*
O=C(c1ccc(F)cc1)N1CCN(C2CCC(c3ccccc3)CC2)CC1 (stereo unspecified) | 4% | -1 | 8% | -18% | -4% | 7.9µM*
COCCSc1ccccc1C(=O)N1CCOCC1 | -5% | -1 | -2% | 79µM* | -9% | u
CCOc1ccc2nc(Cl)sc2c1 | -7% | 0 | -8% | -33% | -6% | 35µM*
c1ccc(-c2nn[nH]n2)cc1 | -1% | 2 | 8% | 19% | 8% | u
Cn1c(=O)[nH]c(=O)c2c1nc1n2CCN1c1ccccc1 | u | x | -9% | x | -5% | -5%[59 µM]
COc1ccc(N(Cc2cc3ccc(C)cc3[nH]c2=O)C(=O)c2ccco2)cc1 | -8% | 2 | 6% | u | -2% | 71µM*
Cc1ccc(S(=O)(=O)N2CCN(C(=O)C(C)Cn3nc(C)c(C)c3C)CC2)cc1C (stereo unspecified) | x | 0 | x | 23% | x | 50µM*
COCc1cc(C)nc(OCC(=O)N/N=C/c2ccc(C)o2)c1C#N | 2% | -9 | 6% | 4µM* | -1% | 45µM*
O=C(Nc1cc(Cl)ccc1-n1cncn1)c1cccs1 | x | x | x | x | x | 45µM*
CCc1nnc2c(NCc3ccc(F)cc3)nc3ccccc3n12 | -4% | x | -8% | x | -7% | -35%[59 µM]
O=[N+]([O-])c1cccc(/C=N/n2c(COc3ccccc3)n[nH]c2=S)c1 | 4% | -15 | u | 56µM* | u | 5%[0.501 µM]

From PubChem
